Experimental data as given in PubChem BioAssay AID624311 (Broad Institute, 2012).
Activity calls are given as the source filed them.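 Rule for the calls: active = fluorescence dropping 30% or more below neutral controls, activity change at or below -30%; inactive = the rest.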

Target: Protein disulfide-isomerase (Homo sapiens) (UniProt P07237)
Test: PDI-driven insulin aggregation, ProteoStat dye readout – biochemical, fluorescence, dry powder samples, orthogonal assay for PDI inhibitor project, confirmation (AID 624311)

Protein disulfide-isomerase (Homo sapiens), sequence (P07237 whole entry, looked up): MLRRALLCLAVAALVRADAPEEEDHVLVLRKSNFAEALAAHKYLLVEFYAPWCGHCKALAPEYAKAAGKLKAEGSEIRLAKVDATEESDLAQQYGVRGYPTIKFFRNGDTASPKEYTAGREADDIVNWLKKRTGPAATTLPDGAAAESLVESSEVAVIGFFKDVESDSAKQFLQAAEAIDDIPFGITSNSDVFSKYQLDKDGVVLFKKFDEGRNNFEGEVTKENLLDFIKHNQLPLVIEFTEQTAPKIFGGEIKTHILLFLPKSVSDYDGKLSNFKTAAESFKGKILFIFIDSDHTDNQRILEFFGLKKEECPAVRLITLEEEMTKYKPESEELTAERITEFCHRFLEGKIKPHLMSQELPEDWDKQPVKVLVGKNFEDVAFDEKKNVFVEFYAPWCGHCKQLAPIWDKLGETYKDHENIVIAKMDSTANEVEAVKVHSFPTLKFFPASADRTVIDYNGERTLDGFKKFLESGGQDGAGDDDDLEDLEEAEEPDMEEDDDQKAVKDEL

Compound: C[C@H]1CN([C@@H](C)CO)C(=O)c2cccc(NS(C)(=O)=O)c2O[C@H]1CN(C)Cc1ccc(Oc2ccccc2)cc1
- outcome: inactive
